Measured values as given in PubChem BioAssay AID372 (MTDP, 2006).
Values joined by “and” are separate entries in the source; they are usually repeats but may differ in a detail not shown here. Equal values may be shown once. About 770 (0.77%) of roughly 100,000 compounds were called active. Many of the other results were omitted from the sample, so actives are more common in it than they were. A number with no mark means an inactive call. Cut-off read from the data, not from the text of the source: active = inhibition above about 50%; inactive = the rest.

Biological target: Gag-Pol polyprotein (Human immunodeficiency virus type 1 group M subtype B (isolate HXB2)) (UniProt P04585)
Experiment: RNase H inhibition, HIV 1 Gag Pol polyprotein, FRET biochemical assay, screening (AID 372)
Conditions: HIV-1 RT RNase H, FRET RNA/DNA substrate fluorescence; at 10 µM; stronger effect = higher value

Compared with `Cc1ccc(OCCOCCN2CCC(C)CC2)cc1`, `CCOc1ccc(NC(=O)c2ccc([N+](=O)[O-])o2)cc1` is higher in inhibition: 15% for the first, 17% for the second.

Compared with `CCN1C(=O)c2cccc3c(NC(=O)c4cc([N+](=O)[O-])ccc4Cl)ccc1c23`, `COc1cc([N+](=O)[O-])ccc1NC(=O)c1ccccc1` is higher in inhibition: 5% for the first, 16% for the second.

First: C=CCN1C(=O)/C(=C\c2ccc(-c3ccc([N+](=O)[O-])cc3)o2)C(=O)NC1=S
Second: O=C1NC(=O)N(Cc2ccco2)C(=O)/C1=C\c1ccc(-c2ccc([N+](=O)[O-])cc2)o1
The inhibition of the first is lower: 10% for the first, 17% for the second.

First: C=CCN1C(=O)/C(=C\c2ccc(I)o2)C(=O)NC1=S
Second: C=CCN1C(=O)/C(=C/c2cc([N+](=O)[O-])ccc2OC)SC1=S
The inhibition of the first is higher: 27% for the first, 3% for the second.

Compared with `COc1ccc(S(=O)(=O)n2nnc3ccccc32)cc1OC`, `COc1ccc(OC)c(S(=O)(=O)n2nnc3ccccc32)c1` is higher in inhibition: 2% for the first, 3% for the second.

Compared with `COC(=O)C1=C(C)NC(=S)NC1c1cc(Br)ccc1OCc1ccccc1` (stereo not given), `CC1=C(C(=O)OCCc2ccccc2)C(c2ccc(O)cc2)C2=C(CCCC2=O)N1` (stereo not given) is lower in inhibition: 11% for the first, 2% for the second.

Going from `Cn1c(=O)c2[nH]c(N/N=C(/C#N)C(N)=O)nc2n(C)c1=O` to `Cc1sc2nc(SCC(N)=O)[nH]c(=O)c2c1C`, the inhibition falls from 8% to 0%.

Compared with `CCC(Oc1ccccc1)C(=O)Nc1cc(OC)c(Cl)cc1OC` (stereo not given), `CCC(Oc1ccccc1)C(=O)Nc1cc(Cl)ccc1Cl` (stereo not given) is higher in inhibition: 12% for the first, 40% for the second.

Compared with `C=CCn1cc(/C=c2\sc3n(c2=O)C(c2ccc(OC)cc2)C(C(=O)OCC)=C(C)N=3)c2ccccc21` (stereo not given), `CCOC(=O)C1=C(C)N=c2s/c(=C\c3ccc(OC)c(Br)c3)c(=O)n2C1c1ccccc1Cl` (stereo not given) is higher in inhibition: 15% for the first, 29% for the second.

First: O=C(/C=C/c1ccc(-c2ccccc2Br)o1)c1ccc(Cl)cc1
Second: N=C1/C(=C/c2ccc(-c3ccc(Cl)cc3Cl)o2)C(=O)N=C2SC(c3ccccc3)=NN12
The inhibition of the first is higher: 13% for the first, 2% for the second.

Compared with `NS(=O)(=O)c1ccc2c(c1)C1C=CCC1C(c1ccc([N+](=O)[O-])cc1)N2` (stereo not given), `O=C(N/N=C\c1ccc([N+](=O)[O-])cc1)c1cccc2cc[nH]c12` is lower in inhibition: 19% for the first, 8% for the second.

Compared with `CCCOC(=O)c1ccc(NC(=O)c2ccc([N+](=O)[O-])o2)cc1`, `Cc1ccc(C(=O)N/N=C/C=C/c2ccc([N+](=O)[O-])cc2)cn1` is lower in inhibition: 7% for the first, 1% for the second.

Compared with `O=C(Nc1cccc(Cl)c1)Nc1cc(Cl)ccc1Cl`, `Cc1cccnc1NC(=O)Nc1cccc(F)c1` is higher in inhibition: 0% for the first, 7% for the second.

Going from `COc1ccc(-n2c(O)c(C=Nc3ccc(Cl)cc3)c3ccccc3c2=O)cc1` to `COc1cc(S(=O)(=O)Oc2ccc(OCc3ccccc3)cc2)ccc1Cl`, the inhibition falls from 11% to 5%.

Going from `O=C(CC1OC(=O)c2ccccc21)c1ccccc1` (stereo not given) to `CC1CC(Nc2ccccc2)c2ccccc2N1` (stereo not given), the inhibition falls from 1% to 0%.

First: COc1ccc(C(=O)CSc2nc3sc(C)c(C)c3c(=O)[nH]2)cc1C
Second: Cc1cc(C)c2c(=O)[nH]c(SCC(=O)c3ccc(F)cc3)nc2n1
The inhibition of the first is higher: 44% for the first, 11% for the second.

Going from `Nc1cc(=O)[nH]c(SCC(=O)c2ccc(O)c(O)c2)n1` to `Cc1nc(SCC(=O)c2ccc(O)c(O)c2)n[nH]1`, the inhibition rises from 8% to 42%.

First: Cc1cc(C)c2c(=O)[nH]c(SCC(=O)c3ccc(Br)cc3)nc2n1
Second: Cc1cc(C)nc(SCC(=O)c2ccc(F)cc2)n1
The inhibition of the first is higher: 20% for the first, 13% for the second.

Going from `O=C(NNc1ccc(F)cc1)C(O)(c1ccccc1)c1ccccc1` to `O=C(Nc1ccccc1C#Cc1ccccc1)c1ccc(-c2ccccc2)cc1`, the inhibition falls from 2% to 0%.

Going from `NS(=O)(=O)c1ccc(Nc2nc(-c3ccccn3)cs2)cc1` to `Cc1nc2ccccc2n1C(=O)c1ccc([N+](=O)[O-])cc1`, the inhibition falls from 3% to 0%.

First: CC(=O)Nc1ccc2c(c1)C(=O)OC2(c1ccc(N(C)C)cc1)c1ccc(N(C)C)cc1
Second: COc1cc2ccccc2cc1C(=O)Nc1ccc(C)c(NC(=O)c2cc3ccccc3cc2OC)c1
The inhibition of the first is lower: 17% for the first, 28% for the second.

Compared with `Cc1ccc(N2NC(=O)/C(=C/c3ccc(-c4cc([N+](=O)[O-])ccc4C)o3)C2=O)cc1`, `CCOc1ccc(N2C(=O)/C(=C/c3ccc(-c4ccccc4C(=O)O)o3)C(=O)NC2=S)cc1` is higher in inhibition: 13% for the first, 15% for the second.

First: Cc1c(C(=O)O)cccc1-n1c(=O)c2cc3c(=O)n(-c4cccc(C(=O)O)c4C)c(=O)c3cc2c1=O
Second: Cc1ccc(C)n1-c1ccccc1C(=O)O
The inhibition of the first is lower: 10% for the first, 15% for the second.

Compared with `Cc1ccc(C)n1-c1ccc(Cl)cc1C(=O)O`, `Cc1ccc(C)n1-c1ccc(C(=O)O)cc1O` is lower in inhibition: 16% for the first, 8% for the second.

First: Cc1ccc(C(=O)O)cc1-n1c(C)ccc1C
Second: COc1cc(C(=O)O)c(-n2c(C)ccc2C)cc1OC
The inhibition of the first is higher: 19% for the first, 13% for the second.

First: COc1ccc(/C(C)=N/NC(=O)c2ccncc2)c(OC)c1OC
Second: O=C(O/N=C(/c1ccccc1)c1ccncc1)c1ccc(Cl)cc1Cl
The inhibition of the first is lower: 5% for the first, 18% for the second.

Going from `COc1cc(Br)c(CNc2cccc(C)c2)cc1OC` to `COc1ccc([N+](=O)[O-])cc1NCc1ccccc1F`, the inhibition falls from 22% to 12%.

Compared with `CCc1c(C)c(C#N)c2nc3ccccc3n2c1Nc1ccc(N(CC)CC)cc1`, `CCOC(=O)C1=C(O)/C(=C/c2ccc(O)c(OCC)c2)SC1=Nc1ccccc1` is lower in inhibition: 30% for the first, 20% for the second.

Compared with `COC(=O)CN1C(=O)c2cccc3cccc(c23)C1=O`, `COC(=O)C1=C(C)N(Cc2cccnc2)C(=O)/C1=C\c1ccc(Br)cc1` is higher in inhibition: 7% for the first, 14% for the second.

Going from `N#CC1=C(N)OC2=C(C(=O)CC(c3ccccc3)C2)C1c1coc2ccccc2c1=O` (stereo not given) to `COc1ccc(C2CC(=O)C3=C(C2)NC(C)=C(C(=O)OCc2ccccc2)C3c2cc(OC)c(OC)c(OC)c2)cc1` (stereo not given), the inhibition rises from 4% to 10%.

Compared with `O=C1NC(=O)N(Cc2ccco2)C(=O)/C1=C\c1ccc(-c2ccc(Cl)c([N+](=O)[O-])c2)o1`, `O=C1NC(=O)N(Cc2ccco2)C(=O)/C1=C\c1ccc(-c2ccc(Cl)c(Cl)c2)o1` is higher in inhibition: 35% for the first, 41% for the second.

Compared with `O=C1NC(=O)N(Cc2ccco2)C(=O)/C1=C\c1ccc(-c2cccc(Cl)c2Cl)o1`, `O=C1NC(=O)N(Cc2ccco2)C(=O)/C1=C\c1ccc(-c2ccc(C(=O)O)cc2)o1` is lower in inhibition: 46% for the first, 35% for the second.

Compared with `CCOC(=O)c1ccc(-c2ccc(/C=C3/C(=O)NC(=O)N(Cc4ccco4)C3=O)o2)cc1`, `Cc1c(/C=C2/C(=O)NC(=O)N(Cc3ccco3)C2=O)c2ccccc2n1CC(N)=O` is lower in inhibition: 34% for the first, 27% for the second.

Going from `Cc1cc(/C=C2/C(=O)NC(=O)N(Cc3ccco3)C2=O)c(C)n1-c1ccc([N+](=O)[O-])cc1` to `Cc1cc(/C=C2/C(=O)NC(=O)N(Cc3ccco3)C2=O)c(C)n1-c1ccc(Cl)cc1`, the inhibition falls from 14% to 12%.

Going from `O=[N+]([O-])c1cc2c(cc1C=Nc1cc(Cl)cc(Cl)c1)OCO2` to `O=C1NC(=Nc2cccc(Cl)c2Cl)S/C1=C\c1ccccc1`, the inhibition rises from 5% to 12%.

First: CCOC(=O)c1c(-c2ccc(C(C)C)cc2)csc1N
Second: CCOC(=O)C1=C(O)/C(=C/c2cc(OC)c(O)c(OC)c2)SC1=Nc1ccccc1
The inhibition of the first is higher: 27% for the first, 13% for the second.

First: Cc1ccc(N2C(=O)NC(=O)/C(=C\c3cccc(C(F)(F)F)c3)C2=O)cc1C
Second: Cc1cccc(C(=O)N2N=C(c3ccc(F)cc3)CC2(O)C(F)(F)F)c1 (stereo not given)
The inhibition of the first is higher: 5% for the first, 0% for the second.

Going from `COc1ccc(Cl)cc1S(=O)(=O)Oc1ccc(Cl)cc1` to `N=C1/C(=C/c2ccc(-c3cc(Cl)ccc3Cl)o2)C(=O)N=C2SC(c3ccccc3)=NN12`, the inhibition rises from 39% to 44%.

First: CCOC(=O)C1=c2s/c(=C\c3ccc(O)c(OCC)c3)c(=O)n2C(N)=C(C#N)C1c1ccc(O)c(OCC)c1 (stereo not given)
Second: CCOC(=O)C1=c2s/c(=C\c3cccnc3)c(=O)n2C(N)=C(C#N)C1c1cccnc1 (stereo not given)
The inhibition of the first is lower: 4% for the first, 7% for the second.

`CC(C)NC(=O)C12CC3(C)CC(C)(CC(C)(C3)C1)C2` gave an inhibition of 0%.

With `COc1ccc(S(=O)(=O)n2nnc3ccccc32)c2ccccc12` the inhibition was 55% (active).
In the case of `CCC(Oc1ccccc1)C(=O)Nc1cc(Cl)ccc1OC` (stereo not given), the inhibition is reported as 56% (active).
With `CCOC(=O)c1ccc(NC(=O)c2ccc([N+](=O)[O-])o2)cc1` the inhibition was 50% (active).
In the case of `Cc1cc(C)nc(SCC(=O)c2ccc(O)c(O)c2)n1`, the inhibition is reported as 74% (active).
In the case of `Cc1cc(=O)[nH]c(SCC(=O)c2ccc(Br)cc2)n1`, the inhibition is reported as 4% and 9%.
`Cc1sc2nc(SCC(=O)c3ccc(O)c(O)c3)[nH]c(=O)c2c1C` was tested, and the inhibition was 75% (active).
With `Cc1cc(=O)[nH]c(SCC(=O)c2ccc(O)c(O)c2)n1` the inhibition was 50% (active).
`Cc1c(C(=O)O)cccc1-n1c(C)ccc1C` was tested, and the inhibition was 58% (active).
`Cc1cc(-c2ccc(/C=C3/C(=O)NC(=O)N(Cc4ccco4)C3=O)o2)ccc1Br` was tested, and the inhibition was 58% (active).
`O=C1NC(=O)N(Cc2ccco2)C(=O)/C1=C\c1ccc(-c2ccc(Br)cc2)o1` was tested, and the inhibition was 53% (active).
For `Cc1cc([N+](=O)[O-])ccc1-n1c(C)cc(/C=C2/C(=O)NC(=O)N(Cc3ccco3)C2=O)c1C`, the inhibition was 50% (active).
For `O=C1NC(=O)N(Cc2ccco2)C(=O)/C1=C\c1ccc(-c2ccc(Cl)cc2Cl)o1`, the inhibition was 58% (active).
With `COc1ccc(Cl)cc1S(=O)(=O)Oc1ccc(OCc2ccccc2)cc1` the inhibition was 53% (active).
With `CCOC(=O)C1=c2s/c(=C\c3ccc(O)cc3)c(=O)n2C(N)=C(C#N)C1c1ccc(O)cc1` (stereo not given) the inhibition was 67% (active).
For `CCOC(=O)C1=C(O)/C(=C/c2ccc(O)c(OC)c2)SC1=Nc1ccccc1`, the inhibition was 50% (active).
In the case of `N=C1/C(=C/c2ccc(-c3ccccc3Cl)o2)C(=O)N=C2SC(c3ccccc3)=NN12`, the inhibition is reported as 56% (active).
